Screening data from PubChem.
This excerpt belongs to a sample that is enriched for hits.
Pf Dd2 inh: qHTS Primary assay for Inhibitors of Plasmodium falciparum Dd2 growth in vitro | hit rate 4.3% among 120,000 | AID 1347417, 2020 | P. falciparum Dd2 growth, SYBR Green, 72 h | Potency, µM (titrated, usually from 28.9 µM), most hits filed as inhibitors; active = well fitted inhibition curve with a large enough effect; note: nearly all actives have a fitted effect of over 65% in size
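Readout: SYBR Green fluorescence, 485 nm excitation, 535 nm emission, after ~16 h lysis at 37C. Before that, Dd2-infected red cells (2.5% hematocrit) grew 72 h with compound, 29 uM top final concentration.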
Numbers stand for hits; – = inactive; ! = not active in a repeat.

SMILES | Pf Dd2 inh
COc1ccc(-n2c(/C=C/c3c(C)[nH]c4ccccc34)nc3ccccc3c2=O)cc1 | –
CCOc1cccc(C(=O)Nc2ccc(NC(=O)c3ccc(Br)cc3)cc2)c1 | –
CCCC(=O)N1C[C@@H](CO)[C@H](c2nc(-c3ccncc3)no2)C1 | –
O=C(Cn1nc2c(cc1=O)CCCCC2)N1CCN(CCc2ccncc2)CC1 | –
CC1Cc2cc(S(=O)(=O)NCc3ccccc3)ccc2N1C(=O)C1CCC1 (configuration not stated) | 3.55µM
O=C1NCCCCCN(C(=O)NC2CCCCC2)[C@H]2CCCC[C@@H]12 | –
COc1ccc(-c2cc([C@H]3CN4CC[C@H]3C[C@@H]4CNC(=O)NC(C)C)nc(C)n2)cc1OC | –
COc1ccc(C(=O)N2[C@H]3CC[C@@H]2c2cnc(-c4ccc(F)cc4)nc2C3)cc1F | –
CCCC(=O)N1[C@@H]2CC[C@H]1CC(NC(=O)c1cnc(C)cn1)C2 (some centres not stated) | –
O=C(c1ccc2c(c1)OCO2)N1CCCN(c2cc(-c3ccc(F)cc3)[nH]n2)CC1 | –
Cc1nc(-c2ccc(N(C)C)cc2)cc([C@H]2CN3CC[C@H]2C[C@@H]3COC(=O)NC(C)C)n1 | –
CCOc1ccc(-n2c(SCC(=O)NC3CCCCC3)nc3c([nH]c4ccccc43)c2=O)cc1 | –
O=C(c1ccncc1F)N1C[C@@H](COCC2CC2)[C@H](c2ccncc2)C1 | –
COc1ccc(OC)c(C2NC(=O)NC(C)=C2C(=O)Nc2cc(C)cc(C)c2)c1 (configuration not stated) | –
O=C(Cn1nc2n(c1=O)CCCC2)NCc1ccc(F)cc1 | –
Cc1nc(-c2ccccc2)cc([C@H]2CN3CC[C@H]2C[C@@H]3CNC(=O)C2CCC2)n1 | –
CCc1ccccc1NC(=O)N(C)CC1CCOC1 (configuration not stated) | –
COc1ccc(S(=O)(=O)NC[C@H]2C[C@@H]3CCN2C[C@@H]3CN2CCc3ccccc32)cc1 | 11µM
Cc1ccc(-n2c(/C=C/c3ccc(Br)s3)nc3ccccc3c2=O)cc1 | –
Cn1ccnc1C(=O)N1CCCN(C(=O)C2CC2)c2ccccc21 | –
COc1ccc(CNC(=O)C[C@@H]2CCNC[C@@H]2Cc2cc(CN3CCOCC3)on2)cc1 | –
CCc1ccccc1OCC(=O)c1ccc2c(c1)N(CC(=O)Nc1ccc(F)cc1)C(=O)CO2 | –
CNC(=O)[C@@H](c1ccccc1)N1CCC[C@H]1C(=O)N1CCN(C(C)=O)CC1 | –
O=C([C@@H]1C[C@H](Oc2cccnc2)CN1C(=O)NC1CCCCC1)N1CCOCC1 | –
CC(C)NC[C@H]1O[C@@H](CO)[C@@H](O)[C@H]1N1CCN(c2ccccn2)CC1 | –
SMILES | Pf Dd2 inh
COc1ccc(S(=O)(=O)NC[C@H]2C[C@@H]3CCN2C[C@@H]3CN(C)Cc2ccccc2)cc1 | 2µM
CCN1c2cc(C(=O)Nc3cccc(Br)c3)ccc2C(=O)N2CCCCC21 (configuration not stated) | –
CN(C(=O)Cc1cccc(Cl)c1)C1CCCc2ccccc21 (configuration not stated) | 14.1µM
CCc1c(C)sc2c1CCN(C(=O)Nc1ccccc1C(=O)OC)C2c1ccc(OC)cc1 (configuration not stated) | –
Cn1ccnc1CN1CCOC[C@H]1c1ncc(-c2cccc(Cl)c2)[nH]1 | 5.01µM
Cc1nn(CC(=O)NCc2cc(F)ccc2F)c(=O)c2nc(C(C)C)sc12 | –
COc1ccc(Cl)cc1-n1c(/C=C/c2cccc3ccccc23)nc2ccccc2c1=O | –
COCCN1C(=O)[C@H]2CN(Cc3ccccc3C(F)(F)F)C[C@H]2C1=O | –
CNC(=O)[C@@H]1CN(S(=O)(=O)c2cccs2)C[C@H]1c1nc(C)no1 | –
C1CCC(c2noc(COCC3CC3)n2)NC1 (configuration not stated) | –
CN(C(=O)Cc1cccc(Cl)c1)C1CCc2ccccc21 (configuration not stated) | –
COc1ccc(C(=O)NC(C(=O)N2CCCC2)C2CCN(C(=O)c3ccc(OC)cc3)CC2)cc1 (configuration not stated) | –
c1cnc2nc(-c3c[nH]c4ncccc34)[nH]c2c1 | 25µM!
CN1C[C@@H]2CCCN3CCC[C@@H]([C@H]23)[C@H]1CCCC(=O)NCCc1nc2ccccc2n1C | –
O=C(C1CCC1)N1[C@H]2CC[C@@H]1c1cnc(-c3ccc(F)cc3)nc1C2 | 12.6µM
Cn1cc(-c2ccccc2F)c2nc(COc3ccc(C(=O)O)cc3)cn2c1=O | –
CCC1CN(C(=O)N2CCC(C(=O)NCCc3ccc(OC)cc3OC)CC2)c2cc(C)ccc2O1 (configuration not stated) | 5.62µM
O=C(CSc1nc2c([nH]c3ccccc32)c(=O)n1-c1ccc(Cl)cc1)N1CCc2ccccc21 | –
COc1ccc(-n2c(/C=C\c3ccccc3F)nc3ccccc3c2=O)cc1OC | –
C=CCCC(CN1CCCC1)Oc1ccc(C(=O)NCC)cn1 (configuration not stated) | 3.16µM
O=C(NCc1ccc(F)cc1)c1ccc(Nc2nc3ccccc3n3nnnc23)cc1 | –
Oc1ccccc1CN1CCOC[C@H]1c1ncc(-c2cccc(Cl)c2)[nH]1 | 3.16µM
O=C(O)c1ccccc1C(=O)N[C@H]1CO[C@H]2[C@@H]1OC[C@@H]2n1nnnc1Oc1cccc(N2CCOCC2)c1 | –
COc1ccc(-c2noc(-c3cccn3CC(=O)NCCc3ccccc3)n2)cc1F | 0.25µM
O=C(CC1CCN(C(=O)c2ccoc2)C1)NCc1ccccc1 (configuration not stated) | –
SMILES | Pf Dd2 inh
c1cncc(CN2CCOC[C@H]2c2ncc(-c3cccnc3)[nH]2)c1 | –
Cc1ccc(C2CCN(C(=O)c3cnn(-c4ccc(C)cc4)c3C3CCN(C(=O)OC(C)(C)C)CC3)C2)cc1 (configuration not stated) | –
O=c1oc2c3c(ccc2c2ccccc12)OCN(Cc1ccccc1Cl)C3 | 5.62µM
Cc1cccc(NC(=O)CSc2nc3c([nH]c4ccccc43)c(=O)n2-c2ccc(F)cc2)c1C | 4.5µM
O=C(Nc1cccc(C(F)(F)F)c1)c1cc2ccc3cccnc3c2[nH]1 | –
C#C[C@H]1CN2CC[C@H]1C[C@@H]2COC(=O)Nc1ccc(C(C)(C)C)cc1 | –
O=C(Cn1c(=O)c2c(n1Cc1ccccc1)CN(Cc1ccccc1)CC2)NCc1cccc(Cl)c1 | –
COC(=O)[C@@H]1Cc2ncn(C)c2CN1S(=O)(=O)c1ccc(C)cc1 | –
Cc1nc(CN2CC3(CCN(C)C3)c3cc(C(=O)NCCc4ccccc4)ccc32)cs1 (configuration not stated) | 11µM
CN(Cc1cccc(C(F)(F)F)c1)Cc1ccccc1C(F)(F)F | –
CCOc1cccc(CN2C[C@@H](CO)[C@H](C3CCN(C(C)=O)CC3)C2)c1 | –
COCCN1CCC(N2CCN(C(=O)c3cccc(Cl)c3)CC2)C1=O (configuration not stated) | –
CNC(=O)[C@@H]1CN(C(=O)CCc2nc3ccccc3s2)C[C@H]1c1nc(C)no1 | –
CS(=O)(=O)N[C@H]1[C@H](O)[C@H](O)C[C@@H]1c1ccccc1 | –
O=C(NCC1(N2CCOCC2)CCCC1)c1coc(COc2cccc(F)c2)n1 | –
COc1cccc(-c2nc(SCC(=O)Nc3ccc4c(c3)OCCO4)c(-c3ccccc3)[nH]2)c1 | –
CC(C)(C)OC(=O)N1CCC(c2c(C(=O)N3CCC(c4ccccc4)C3)cnn2-c2ccc(Cl)cc2)CC1 (configuration not stated) | 4.47µM
O=C(NCc1nnc2cc(-c3nc(C4CC4)no3)ccn12)c1nccc2ccccc12 | –
Cc1ccc(-n2nc(C(=O)N3CCN(c4ccccc4F)CC3)c(=O)n(C)c2=O)cc1 | –
COc1ccccc1Nc1c2c(nc3ccc(NC(=O)c4ccc(N(C)C)cc4)cc13)CCCC2 | 5.6µM
CC(C)NC(=O)NCC1CCCN(Cc2ccc3c(c2)OCCO3)C1 (configuration not stated) | –
CCNC(=O)N(C1CC1)C1CCOC2(CCN(C(=O)c3n[nH]c4ccccc34)CC2)C1 (configuration not stated) | –
